# MCF10A rereplic: A quantitative high throughput screen for small molecules that induce DNA re-replication in MCF 10a normal breast cells; Potency, µM (top dose mostly 46.1 µM), hits mostly activators; 350,000 tested, 2.9% active; MCF 10A DNA re-replication, Hoechst nuclear intensity, 48 h; AID 624296, 2012; also: nearly all actives have a fitted effect of over 50% in size
# IL-1B inflam inh: qHTS for Inhibitors of Inflammasome Signaling: IL-1-beta AlphaLISA Primary Screen. 360,000 tested, 4.7% active. AID 743279, 2014. activity change, % at 57.5 µM. THP-1 LPS/ATP IL-1B secretion, AlphaLISA, 16 h; active compounds read low; in the data active = activity change below about -50%; inconclusive = mostly about -30% to -49%
#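 THP-1 cells pretreated 1 hr with compounds (up to 57.5 uM final), then stimulated with LPS (250 ng/mL final) plus ATP (1.25 mM final); secreted IL-1B measured by AlphaLISA after 16 hr, decreased signal indicating inhibition.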
# RORgamma inh: qHTS for inhibitors of ROR gamma transcriptional activity. Drosophila S2 Gal4-RORgamma UAS-luciferase reporter, 20 h. Nuclear receptor ROR-gamma (Mus musculus), P51450. AID 2551, 2010. 310,000 tested, 5.4% active. Potency, µM (top dose mostly 53.6 µM), actives largely listed as inhibitors; also: nearly all actives have a fitted effect of over 60% in size
# Target sequence (P51450 whole entry, looked up, the tested form may be a part): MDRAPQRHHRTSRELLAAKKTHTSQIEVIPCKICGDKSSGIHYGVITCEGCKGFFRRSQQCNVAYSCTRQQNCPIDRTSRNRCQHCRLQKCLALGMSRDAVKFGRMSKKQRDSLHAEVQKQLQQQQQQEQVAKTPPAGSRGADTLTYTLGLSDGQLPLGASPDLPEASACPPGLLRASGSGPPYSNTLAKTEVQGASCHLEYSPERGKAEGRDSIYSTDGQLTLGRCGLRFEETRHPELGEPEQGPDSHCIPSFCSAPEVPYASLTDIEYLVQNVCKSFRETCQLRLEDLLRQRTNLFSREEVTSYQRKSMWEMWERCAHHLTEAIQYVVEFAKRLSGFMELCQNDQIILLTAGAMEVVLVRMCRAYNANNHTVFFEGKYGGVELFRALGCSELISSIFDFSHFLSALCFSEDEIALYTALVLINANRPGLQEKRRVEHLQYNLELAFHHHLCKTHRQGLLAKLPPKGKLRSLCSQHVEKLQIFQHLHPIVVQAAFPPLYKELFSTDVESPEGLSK
#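 Drosophila S2 cells stably expressing Gal4-DBD/mouse RORγ fusion under metallothionein promoter plus UAS-luciferase; compound 1 h, then 700 uM CuSO4 induction for 20 h at ambient temperature; inhibition read as reduced luminescence.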
# SW480 rerep: A quantitative high throughput screen for small molecules that induce DNA re-replication in SW480 colon adenocarcinoma cells | SW480 DNA re-replication, Hoechst DNA content imaging, 48 h | Potency, µM (highest dose often 46.1 µM), actives largely listed as activators | 340,000 tested, 1.8% active | AID 624297, 2012; also: nearly all actives have a fitted effect of over 55% in size
#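 Readout is total intensity of Hoechst-stained nuclei, excited at 405 nm and collected at 500-530 nm. Compound treatment lasted 48 hr at 37 C in 5% CO2 before staining.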
# Gal4-VP16 FLuc: VP16 counterscreen qHTS for inhibitors of ROR gamma transcriptional activity. Drosophila S2 Gal4-VP16 UAS-luciferase, luminescence, 20 h. Potency, µM (series often up to 53.6 µM), actives largely listed as inhibitors. 310,000 tested, 3.5% active. AID 2546, 2010;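 also: Gal4-VP16 expression switched on by copper sulfate through the metallothionein promoter; nearly all actives have a fitted effect of over 50% in size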
# Numbers stand for hits; 0 = inactive; ? = inconclusive; - = no result given; [ ] = remark or other dose. Only some compounds are listed: those with a hit (about 11% of all), similar ones and a draw of the others. Unless noted, calls follow the shape of the dose curve; as a rule, active = well fitted curve in the direction sought with a large enough effect; inconclusive = small, poorly fitted or top-dose-only effect, or another doubt; inactive = no such curve, though single readings can be large; an effect the other way counts as inactive or inconclusive.
SMILES,MCF10A rereplic,IL-1B inflam inh,RORgamma inh,SW480 rerep,Gal4-VP16 FLuc
O=C(Cc1cccs1)NNC(=S)NCc1ccco1,0,0,14.1µM,0,0
Cc1ccccc1N(C(=O)c1csnn1)C(C(=O)NC1CCCC1)c1ccncc1 (stereo unspecified),0,0,0,0,0
O=C(Nc1ccc(N2CCN(C(=O)c3ccco3)CC2)c(Cl)c1)c1cccnc1,0,-67,0,0,0
CC(C)(C)c1ccc(C(=O)Nc2ccc(C=C(C#N)C#N)cc2)cc1,?,0,5µM,?,5.6µM
CCn1c(=O)c(C(=O)Nc2ccccc2)c(O)c2ccccc21,0,0,0,0,0
Cc1cccc(CNc2cc(-c3ccccc3CN(C)C)ncn2)c1,-,-,0,-,0
Nc1ccc2c(c1)nnn2-c1ccccc1,0,-79.2,?,0,0
Cc1ccc2nc(-c3sc4nc(C)ccc4c3N)[nH]c2c1,16.4µM,0,0,?,0
S=C(NC1CCCC1)NC1CC1,0,0,13µM,0,?
COCCNC(=S)N(C)[C@H]1C[C@H]2c3cc(N4CCN(C)CC4)ccc3CCN2C(=O)[C@H]1[C@H](C)O,-,0,-,-,-
O=C(c1cc(S(=O)(=O)N2CCOCC2)ccc1Cl)N1CCCCC1CO (stereo unspecified),0,0,-,0,-
COc1ccccc1N1C(=O)c2cccc3cccc(c23)C1=O,0,0,-,0,-
COc1ccc(OCc2cccc(C(=O)O)c2)cc1,0,0,1.78µM,0,?
COc1ccc(Cl)c(-c2cc(C(=O)Nc3ccccc3)[nH]n2)c1,-,-51,-,-,-
COc1ccc(OC)c(-c2oc3ccccc3c(=O)c2O)c1,0,0,7.1µM,?,0
COC(=O)N/N=C(\C)c1cccc(C(F)(F)F)c1,0,0,0,0,0
COc1cccc(NC(=O)CN(C)C(C)C(=O)NC(C)c2ccc(Cl)cc2Cl)c1 (stereo unspecified),0,0,-,0,-
CN(C)S(=O)(=O)N1CCN(CC(O)COc2ccc3cc(Br)ccc3c2)CC1 (stereo unspecified),0,0,0,0,0
Cc1ccc(NC(=O)Cn2c(=O)ccn(Cc3ccccc3)c2=O)cc1S(=O)(=O)N1CCOCC1,0,0,-,0,-
COc1cccc(C2c3cc4c(cc3OC(NNC(N)=O)C2C)OCO4)c1O (stereo unspecified),3.26µM,0,-,8.2µM,-
CCN(CC)c1ccc2cc(C=O)c(=O)oc2c1,12µM,0,0,?,0
Cc1ccccc1C(=O)N1CCN(c2ccc(NC(=O)c3ccco3)cc2Cl)CC1,?,-89,?,0,6.3µM
CCc1ccc(OCC(=O)NNC(=S)NC(=O)C2CC2)c(Br)c1,0,0,?,0,0
CC(=O)Nc1ccc(Nc2c3c4c(cccc4n(C)c2=O)C(=O)c2ccccc2-3)cc1,0,0,0,0,0
COc1ccc(CNc2cccc3[nH]c(C(F)(F)F)nc23)cc1OC,0,0,0,0,0
SMILES,MCF10A rereplic,IL-1B inflam inh,RORgamma inh,SW480 rerep,Gal4-VP16 FLuc
O=C(N/N=C/c1ccncc1)NC12CC3CC(CC(C3)C1)C2,?,0,0,0,0
Cc1cc(Cl)ccc1Oc1nccc(N(C)C)c1C#N,0,-70.0,?,0,?
COc1ccc(C2=Nn3c(nnc3-c3ccncc3)SC2)cc1OC,?,?,0,16µM,0
O=C(NC(=S)N1CCCC(C(F)(F)F)C1)c1ccc(F)cc1 (stereo unspecified),0,0,0.56µM,0,0.71µM
C=CCn1cccc(C(=O)Nc2ccc(N(C)C)cc2)c1=O,0,0,0,0,0
Cn1nnc2c[n+](CC(=O)c3ccc4ccccc4c3)cc(Br)c21,?,-101,0,?,0
COc1ccc(CCNC(=S)NCCc2c[nH]c3ccccc23)cc1,0,0,13µM,0,?
Cc1ccc2c(c1)c(CC(NC(=O)c1ccccc1Oc1ccccc1)C(=O)O)cn2C(=O)OCc1ccccc1 (stereo unspecified),-,-,?,-,0
Cc1cn([C@H]2C[C@H](O)[C@@H](CNS(=O)(=O)N3CCCC3)O2)c(=O)[nH]c1=O,-,0,-,-,-
COc1ccc(-c2noc(CNC(=O)c3ccc4c(c3)OCO4)n2)cc1OC,0,0,0,0,0
CCOc1ccc2nc(NC(=S)N(C)C)sc2c1,0,0,1µM,0,1.8µM
O=C(CN1C(=O)c2ccccc2C1=O)N1CCN(C(=O)c2ccco2)CC1,0,0,0,0,0
C/C(=C\c1ccc(N)cc1)c1nc2ccccc2[nH]1,0,?,0,0,0
Cc1ccc(NC(=O)c2nc[nH]c2C(=O)N[C@@H](C)C(=O)OC(C)(C)C)cc1,?,0,6.31µM,0,?
CCC(C)(C)c1ccc(OCCCC[n+]2cccc(C)c2C)c(C(C)(C)CC)c1,0,-93.1,?,0,11.2µM
O=C1OCCN1C(=O)[C@H]1[C@H](c2ccc(F)cc2)C(c2ccc(F)cc2)=NN1c1ccccc1,5.8µM,0,0,18.4µM,0
CN(C)c1nc(NCc2ccccc2)nc(N/N=C/c2cccc(Br)c2)n1,?,0,3.55µM,?,11.2µM
N#CCCN(Cc1cccnc1)C(=S)NC(=O)c1ccco1,0,0,0,0,0
C=CCn1c(=NC(=O)c2cc(-c3cccs3)nc3ccccc23)sc2cc(S(N)(=O)=O)ccc21,?,0,?,20.6µM,0
COC(=O)c1ccc(NN=Nc2ccc(C)cc2)cc1,0,0,0,0,0
CCOC(=O)c1c(-c2ccc(F)cc2)csc1NC(=O)C1CCCO1 (stereo unspecified),0,0,0,0,0
O=[N+]([O-])c1ccc(C=NNC(=S)NN=Cc2ccc([N+](=O)[O-])cc2)cc1,0,0,-,?,-
O=C(COC(=O)/C=C/c1ccccc1[N+](=O)[O-])Nc1ccc(S(=O)(=O)N2CCOCC2)cc1,0,0,-,0,-
O=S1(=O)CC(N2CCC(Cc3ccccc3)CC2)CN1C1CCCCC1 (stereo unspecified),-,0,-,-,-
O=C(COC(=O)c1cc(-c2ccccc2)nc2ccccc12)Nc1ccc2c(c1)OCO2,5.17µM,0,0,0,0
SMILES,MCF10A rereplic,IL-1B inflam inh,RORgamma inh,SW480 rerep,Gal4-VP16 FLuc
CCOC(=O)N1CCN(C(=O)COC(=O)c2ccccc2NCCO)CC1,0,0,-,0,-
O=C(/C=C/c1ccco1)Nc1ccc2nc3n(c(=O)c2c1)CCCC3,?,-51,0,0,0
COc1ccc(S(=O)(=O)N2CCOCC2)cc1NC(=O)CN(C)Cc1c(F)cccc1Cl,0,-65.7,0,0,0
CCc1cccc(CC)c1NC(=O)/C(C#N)=C/c1ccccc1C(F)(F)F,11.6µM,-98.6,11.2µM,0,10µM
CCCCCCCC1=Cc2ccc(F)cc2C(C(C(C)=O)C(=O)OC)N1C(=O)OC (stereo unspecified),-,-,0,-,0
CCOc1ccc2nc(N/C(N)=N/C(=S)Nc3ccc(OC)cc3)nc(C)c2c1,?,?,1.6µM,0,?

# Compound activity: PubChem BioAssay, National Center for Advancing Translational Sciences (NCATS)
